This is an account of results in PubChem BioAssay (Tox21).

Active and inactive are the calls of the source. Calls follow the shape of the dose curve; as a rule, active = well fitted activation curve with a large enough effect in the repeat runs; inconclusive = weak or mixed curves; inactive = flat fitted curve, though single readings scatter.
% is scaled to controls: 0 for no effect and ±100 for the full control effect.

The assay can be described thus: A CellTox Green Cytotoxicity Assay to monitor cytotoxicity in HepG2 cells - 0 hour (AID 1224882). Also: nearly all actives have a fitted effect of over 35% in size. The note with it: CellTox Green fluorescence; series mostly up to 76.8 µM. The text has this: National Center for Advancing Translational Sciences [NCATS]
NIH Chemical Genomics Center [NCGC]
U.S. Environmental Protection Agency [EPA]
National Institutes of Environmental Health Sciences [NIEHS]
National Toxicology Program [NTP]
Cell-based models are critical for drug discovery. Determining the natural cytotoxic effects resulting from test compounds is an essential research activity. A CellTox Green Cytotoxicity Assay to monitor cytotoxicity in real time of continues cell culture during 40 hours of the compound treatment was used to screen Tox21 10K library compounds in HepG2 cells. CellTox Green Cytotoxicity Assay is a nonlytic, homogeneous, biofluorescent method to measure cytotoxicity in cell culture after experimental manipulation. The assay system uses a proprietary asymmetric cyanine dye that is excluded from viable cells but preferentially stains the dead cell's DNA. […] Viable cells produce no appreciable increases in fluorescence. Therefore, the fluorescence signal produced by the binding interaction with dead cell DNA is proportional to cytotoxicity.
The mixture of HepG2 cell suspension and reagents were dispensed at 600cells/6 ul/well in 1536-well tissue culture treated black solid bottom plates using a Multidrop dispenser. After the assay plates were incubated at a 37 C/5% CO2 incubator for 5 hours, 23 nL of compounds dissolved in DMSO, positive and negative controls was transferred to the assay plate by a pintool work station. The plates were incubated at 37 C for 40 hours. The fluorescence intensity were measured at 0h, 8h, 16h, 24h, 32h and 40h time points using ViewLux plate reader during compound treatment.
Regarding `Cc1cccc(C)c1OCC(C)N` (stereo not given), the outcome was inactive.

For the molecule `Nc1cccc(O)c1`, the outcome was inactive.

Turning to `C[Si](C)(C)C`, the result was inactive. Still for that read-out and setting: then `NCCN1CCOCC1`, with “inactive”; and `COCCOCCOCCOCCOCCO`, with “inactive”. Same read-out and setting: then `CC(=O)c1ccc2c(c1)Cc1ccccc1-2`, with “inactive”; and `COc1ccc(C2CNC(=O)C2)cc1OC1CCCC1` (stereo not given), with “inactive”. Still for that read-out and setting: under `CC(=O)N[C@@H](CCC(=O)O)C(=O)O` stands “inactive”.

On to `C[Si](C)=O`, for which the cytotoxicity was -2.11% [at 6.97 µM] (inactive).

Regarding `C[C@@H]1O[C@@H](O[C@@H]2[C@@H](O)[C@H](OCCc3ccc(O)c(O)c3)O[C@H](CO[C@@H]3O[C@H](CO)[C@@H](O)[C@H](O)[C@H]3O)[C@H]2OC(=O)/C=C/c2ccc(O)c(O)c2)[C@H](O)[C@H](O)[C@H]1O`, the call was inactive. Turning to `COc1ccc2nc(SCc3ncc(C)c(OC)c3C)[nH]c2c1`, the outcome was inactive. On the same count and under the same terms, under `N[C@@H](CCC(=O)Nc1ccc([N+](=O)[O-])cc1)C(=O)O` stands “inactive”; under `CC(=O)NCCCCCC(=O)O`, “inactive”; under `COc1cc(N)ccc1C`, “inactive”. On to `CC(N)C(=O)OC(C)(C)Cc1ccc(Cl)cc1` (stereo not given), for which the molecule was classed as inactive. The same measure, in the same setting: then `Nc1ccc2cc(S(=O)(=O)O)cc(O)c2c1`, with “inactive”; and `O=C(CCN1CCN(CCO)CC1)N1c2ccccc2Sc2ccc(C(F)(F)F)cc21`, with “inactive”. Consider `O=C(c1ccc(O)cc1)c1ccc(O)c(O)c1O`, for which the outcome was inactive. The same measure, in the same setting: under `CCCCCCCCC1CCC(=O)O1` (stereo not given) stands “inactive”; under `CCC(C)(CCC(C)C)C(=O)O` (stereo not given), “inactive”.

In the case of `CO[C@@H]1[C@@H](OC(N)=O)[C@@H](O)[C@H](Oc2ccc3c(O)c(NC(=O)c4ccc(O)c(CC=C(C)C)c4)c(=O)oc3c2C)OC1(C)C`, the outcome was inactive. Same read-out and setting: under `CN(CCOc1ccc(NS(C)(=O)=O)cc1)CCc1ccc(NS(C)(=O)=O)cc1` stands “inactive”. On the same count and under the same terms, then `C=C(C)C1CCC(C)(O)CC1` (stereo not given), with “inactive”. As to `N[C@@H](COP(=O)(O)O)C(=O)O`, the cytotoxicity is 0.162% [at 15.8 µM] (inactive). In the case of `CC(=O)CCCCn1c(=O)c2c(ncn2C)n(C)c1=O`, the result was inactive. The same measure, in the same setting: under `O=C(NCC(O)CO)c1c(I)c(C(=O)NCC(O)CO)c(I)c(N(CCO)C(=O)CO)c1I` (stereo not given) stands “inactive”; under `Cc1cccc(OCC(O)CNC(C)(C)C)c1C` (stereo not given), “inactive”; under `CC(CC=O)CCCC(C)(C)O` (stereo not given), “inactive”.

With `C=Cc1ccccn1`, the molecule was called inactive. The same measure, in the same setting: under `C=C1CC/C=C(\C)CC[C@@H]2[C@@H]1CC2(C)C` stands “inactive”. `O=P(O)(O)OP(=O)(O)O`: the molecule was called inactive. As to `O=S(=O)(O)CCN1CCN(CCO)CC1`, the molecule was called inactive. For the molecule `CC(S)C(=O)NCC(=O)O` (stereo not given), the molecule was classed as inactive.

For the molecule `OCCCCC(O)CO` (stereo not given), the result was inactive. Still for that read-out and setting: under `CC(CO)c1ccccc1` (stereo not given) stands “inactive”; under `CCOC(=O)c1ncn2c1CN(C)C(=O)c1cc(F)ccc1-2`, “inactive”. Same read-out and setting: under `O=C(/N=N/C(=O)OCc1ccccc1)OCc1ccccc1` stands “inactive”. The same measure, in the same setting: then `CCOc1cc([N+](=O)[O-])c(OCC)cc1N1CCOCC1`, with “inactive”; and `Nc1nnc(-c2cccc(Cl)c2Cl)c(N)n1`, with “inactive”; and `C=CCCCCCCCCCCCC`, with “inactive”.
